Compound activity from PubChem.
Hits are enriched below; roughly 3.2% of the tested compounds scored in any of these assays.
TbPYK inhibitor – inhibitors of Trypanosoma brucei pyruvate kinase; Q57TT1; TbPYK enzyme, Kinase-Glo Plus ATP luminescence, 45 min; Potency, µM (titrated, usually from 76.8 µM), usual class: inhibitors; hit rate 0.12% among 410,000; AID 624173; also: nearly all actives have a fitted effect of over 50% in size
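Quantitative HTS: titrated library compounds versus trypanosomal pyruvate kinase in TEA buffer (pH 7.2) containing KCl, MgCl2, BSA and Tween-20. Reactions were initiated with ADP, 130 uM final. Kinase-Glo Plus luminescence was read after 45 min at RT.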
LmPK inhibitor – blocks Leishmania mexicana pyruvate kinase activity | hit rate 0.37% among 290,000 | AID 1721 | Q27686 | Potency, µM (doses to about 57.5 µM), actives largely listed as inhibitors | purified LmPK, Kinase-Glo ATP luminescence, 1 h
Target sequence (Q27686 whole entry, looked up): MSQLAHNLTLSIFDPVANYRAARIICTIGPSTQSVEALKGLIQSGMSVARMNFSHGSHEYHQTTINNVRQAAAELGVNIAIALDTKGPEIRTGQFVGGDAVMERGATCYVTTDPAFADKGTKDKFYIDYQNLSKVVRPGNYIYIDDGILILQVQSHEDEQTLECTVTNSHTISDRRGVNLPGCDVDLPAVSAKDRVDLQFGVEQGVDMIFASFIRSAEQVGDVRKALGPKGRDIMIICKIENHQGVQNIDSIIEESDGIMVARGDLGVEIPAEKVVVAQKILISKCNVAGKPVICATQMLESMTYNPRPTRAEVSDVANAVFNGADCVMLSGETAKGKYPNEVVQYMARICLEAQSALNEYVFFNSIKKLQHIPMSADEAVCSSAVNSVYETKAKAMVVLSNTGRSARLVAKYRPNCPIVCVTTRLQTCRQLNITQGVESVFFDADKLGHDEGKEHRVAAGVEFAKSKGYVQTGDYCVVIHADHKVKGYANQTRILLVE
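Pyruvate kinase activity monitored as ATP production (luciferase luminescence). Conditions: 0.1 nM enzyme, 0.5 mM PEP, 0.1 mM ADP, 1 h, RT; normalized against uninhibited and no-enzyme wells.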
RE007 growth inh – less growth of the S. pombe RE007 Vpr strain; S. pombe RE007 Vpr strain, BacTiter-Glo ATP luminescence, 24 h; Potency, µM (top dose mostly 92.2 µM), usual class: inhibitors; hit rate 0.21% among 360,000; active = well fitted falling curve with a large enough effect; inconclusive = small, poorly fitted or top-dose-only effect; inactive = no such curve, though single readings can be large or run the other way; also: nearly all actives have a fitted effect of over 50% in size
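Fission yeast RE007 carrying one integrated HIV-1 vpr copy, seeded at OD 0.01 in PMG+AL medium with 23 nL pinned compound. Grown 24 h at 30 degrees; viability read by BacTiter-Glo luminescence after 5 min.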
AMA1 RON2 block – inhibitors of Plasmodium falciparum AMA1-RON2 interaction. hit rate 0.2% among 360,000. AlphaScreen AMA1-biotinylated RON2 peptide binding. AID 720542. Potency, µM (doses to about 58.2 µM), hits mostly inhibitors; also: nearly all actives have a fitted effect of over 45% in size
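AMA1 (3D7) with his tag at 25 nM final met compounds first, then biotinylated RON2 peptide at 25 nM; detection used donor plus acceptor beads, 10 µg/mL apiece, read by AlphaScreen after 30 min at room temperature.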
Sm TGR block – inhibitors of Schistosoma mansoni thioredoxin glutathione reductase; Q962Y6; hit rate 3% among 360,000; Potency, µM (top dose mostly 114 µM), usual class: inhibitors; purified TGR, DTNB reduction, TNB absorbance 405 nm; also: nearly all actives have a fitted effect of over 60% in size
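Kinetic colorimetric format: TGR-catalysed, NADPH-driven DTNB reduction monitored via TNB absorbance. Enzyme dispensed at 20 nM; compound exposure 15 min at room temperature before reaction start.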
Each line names hits and unclear results; the compound was inactive in the other large screens. Unless noted, calls follow the shape of the dose curve; as a rule, active = well fitted curve in the direction sought with a large enough effect; inconclusive = small, poorly fitted or top-dose-only effect, or another doubt; inactive = no such curve, though single readings can be large; an effect the other way counts as inactive or inconclusive.

CCC(=O)N1CCc2cc(Br)cc(S(=O)(=O)N3CCCC(C(=O)NCc4ccccc4)C3)c21 (stereo not drawn)	none (no result: LmPK inhibitor, RE007 growth inh, AMA1 RON2 block)
CCOC(=O)c1cnc(Nc2nc3ccccc3o2)nc1CN1CCN(C)CC1	Sm TGR block 50µM
Cc1ccc(NC(=O)c2sc3nc(CCl)[nH]c(=O)c3c2C)c(C)c1	Sm TGR block 20µM
CCOC(=O)c1c(NC(=O)Cc2ccccc2)sc2c1CCN(C)C2	none
CCC(C)NC(=O)CS(=O)Cc1nc(-c2ccccc2C)oc1C (stereo not drawn)	Sm TGR block 8.91µM
CCN(c1ccccc1)S(=O)(=O)c1nnc(NC(=O)C(C)Oc2ccccc2)s1 (stereo not drawn)	none (no result: LmPK inhibitor, RE007 growth inh, AMA1 RON2 block)
Cc1ccc(N/C=C/C(=O)c2cccs2)cc1	LmPK inhibitor 16µM
CCC(C)(C)OC(=O)N[C@@H](Cc1c[nH]c2ccccc12)C(=O)N[C@@H](CCSC)C(=O)N[C@@H](CC(=O)O)C(=O)N[C@@H](Cc1ccccc1)C(N)=O	none (no result: LmPK inhibitor, RE007 growth inh, AMA1 RON2 block, Sm TGR block)
Cc1ccc[n+](CC(=O)Nc2cccc([N+](=O)[O-])c2)c1	none (no result: Sm TGR block)
COc1ccc(N2C(=O)CC(N3CCN(c4ccc(S(C)(=O)=O)cc4)CC3)C2=O)cc1 (stereo not drawn)	Sm TGR block 17.8µM
O=[N+]([O-])/C(C(Cl)=C(Cl)Cl)=C1\Nc2ccccc2O1	Sm TGR block 14.1µM
Cc1c(C(=O)NC2CCCCC2C)oc2ccccc12 (stereo not drawn)	Sm TGR block 0.562µM
O=C(/C=C/c1ccccc1)Nc1cccnc1Cl	none
Cc1cc(O)c(C(C[N+](=O)[O-])c2ccc(Cl)cc2Cl)c(=O)o1 (stereo not drawn)	Sm TGR block 50.1µM
CSc1nc(-c2ccco2)cc(-c2ccccc2)c1C#N	Sm TGR block inconclusive
CCN(C(=O)CSc1nc2ccccc2n1Cc1ccc(F)cc1Cl)c1ccccc1	none (no result: LmPK inhibitor, RE007 growth inh, AMA1 RON2 block)
COC(=O)c1ccccc1NC(=O)c1ccc2nc(Cc3ccccc3)oc2c1	none (no result: LmPK inhibitor, RE007 growth inh, AMA1 RON2 block)
CCOc1ccc(CNC(=O)c2cccn2-c2nnc(N3CCCCC3)s2)cc1OC	none (no result: LmPK inhibitor, RE007 growth inh, AMA1 RON2 block)
COc1ccc(CNS(=O)(=O)c2c(C)[nH]c(C)c2C(=O)N2CCCCC2)cc1	none
Cc1ccccc1S(=O)Cc1ccc(C(=O)NC2CC2)o1 (stereo not drawn)	Sm TGR block inconclusive
COc1cc(/C=C(\NC(C)=O)C(=O)Nc2cccc(O)c2)ccc1OC(C)=O	Sm TGR block 50µM
Cc1csc(NC(=O)CSc2ccc(-c3ccccn3)nn2)n1	AMA1 RON2 block 31.6µM
COc1ccc(-n2nc3c(c2NC(=O)COc2ccccc2)CS(=O)(=O)C3)cc1	none
COc1ccc(N2C(=O)CC(N3CCN(c4nc5ccccc5s4)CC3)C2=O)cc1 (stereo not drawn)	RE007 growth inh inconclusive, Sm TGR block 20µM
CC(=O)N1CCc2cc(C(=O)CN3CCCCC3)ccc21	Sm TGR block inconclusive
Cn1c(O)c(C(c2ccccn2)c2c(O)n(C)c(=S)n(C)c2=O)c(=O)n(C)c1=S	AMA1 RON2 block inconclusive, Sm TGR block 22µM
CCCCOc1cccc(C(=O)N(Cc2ccc(C)o2)c2ccccn2)c1	none (no result: LmPK inhibitor, RE007 growth inh, AMA1 RON2 block)
CCOc1ccc2oc(=O)cc(CN3CCN(c4ccc(Cl)cc4)CC3)c2c1	none (no result: LmPK inhibitor, RE007 growth inh, AMA1 RON2 block)
COc1cc2nc(NCCc3ccccc3)n3nc(-c4cccnc4)nc3c2cc1OC	none (no result: LmPK inhibitor, RE007 growth inh, AMA1 RON2 block)
CCOc1ccc(OCCC(=O)OCC(=O)N2CCN(S(=O)(=O)c3ccc(C)cc3)CC2)cc1	Sm TGR block 50µM (no result: LmPK inhibitor)
O=C(NC(n1ccc(=O)[nH]c1=O)C(Cl)(Cl)Cl)C12CC3CC(CC(C3)C1)C2 (stereo not drawn)	Sm TGR block 40µM
COc1cc2c(cc1OC)C(c1cc(OC)c(OC)cc1[N+](=O)[O-])N(C(C)=O)CC2 (stereo not drawn)	Sm TGR block 89.1µM (no result: RE007 growth inh)
Cc1ccc(-c2c(C)c(-c3ccc(F)cc3)nc(N)c2C#N)o1	Sm TGR block 28µM
Cc1ccc(-n2c(C)c([N+](=O)[O-])c3ccc(O)cc32)cc1	Sm TGR block 8.9µM (no result: TbPYK inhibitor, RE007 growth inh, AMA1 RON2 block)
Cc1cccc(-n2nc3c(c2NC(=O)c2ccco2)CSC3)c1C	Sm TGR block 45µM
CCN(C(=O)Cn1nc(Cc2cccnc2)c2ccccc2c1=O)c1cc(C)ccc1C	none (no result: LmPK inhibitor, RE007 growth inh, AMA1 RON2 block)
Nc1nonc1-c1nc2ccccc2n1CC(=O)N/N=C/c1ccc(-c2ccccc2C(=O)O)o1	Sm TGR block 39.8µM
CC1CCn2c(nc3cc(C(=O)NCc4ccc(OC(C)C)cc4)ccc32)C1 (stereo not drawn)	none (no result: LmPK inhibitor, RE007 growth inh, AMA1 RON2 block)
O=C(Cc1ccc(-c2ccccc2)cc1)NCCS(=O)(=O)N1CCN(c2ccccc2)CC1	none (no result: LmPK inhibitor, RE007 growth inh, AMA1 RON2 block)
Cc1ccc(C(=O)N/N=C\c2ccc(Br)o2)o1	none
COc1ccc(/C=C\c2onc(C)c2S(=O)(=O)N2CCC(C(=O)Nc3ccc(C)cc3C)CC2)cc1	none (no result: LmPK inhibitor, RE007 growth inh, AMA1 RON2 block)
O=C(c1ccc([N+](=O)[O-])o1)N(Cc1nnc(-c2ccccc2Cl)o1)C1CC1	Sm TGR block 50µM (no result: LmPK inhibitor)
O=C(Nc1ccc(Br)cc1F)N1CCC2(CC1)Oc1ccccc1C(=O)N2Cc1ccccc1F	none (no result: LmPK inhibitor, RE007 growth inh, AMA1 RON2 block)
C[C@H]1NCc2cc(-c3ccc4c(=O)c(C(=O)O)cn(C5CC5)c4c3OC(F)F)ccc21	none (no result: LmPK inhibitor, RE007 growth inh, AMA1 RON2 block, Sm TGR block)
